# In PubChem BioAssay (NCATS):
# Values joined by “and” are separate entries in the source; they are usually repeats but may differ in a detail not shown here. Equal values may be shown once. Results filed as inconclusive are left out. Active and inactive are the calls of the source. Unless noted, calls follow the shape of the dose curve; as a rule, active = well fitted curve in the direction sought with a large enough effect; inconclusive = small, poorly fitted or top-dose-only effect, or another doubt; inactive = no such curve, though single readings can be large; an effect the other way counts as inactive or inconclusive.
# Legend:
# [1] = molecular target: Cytochrome P450 2C9 (Homo sapiens) (UniProt P11712); test: Cytochrome P450 family 2 subfamily C member 9 (CYP2C9) small molecule antagonists: luciferase biochemical (cell-free) qHTS assay (AID 1645842; active = well fitted curve in the direction sought with a large enough effect in the repeat runs; an effect the other way counts as inactive or inconclusive; also: nearly all actives have a fitted effect of over 55% in size; also: potency is read from the fitted curve at half-maximal effect; as to activity change, negative = inhibition: % is scaled to controls: 0 for no effect and ±100 for the full control effect)
# Sequence of Cytochrome P450 2C9 (Homo sapiens) (P11712 whole entry, looked up): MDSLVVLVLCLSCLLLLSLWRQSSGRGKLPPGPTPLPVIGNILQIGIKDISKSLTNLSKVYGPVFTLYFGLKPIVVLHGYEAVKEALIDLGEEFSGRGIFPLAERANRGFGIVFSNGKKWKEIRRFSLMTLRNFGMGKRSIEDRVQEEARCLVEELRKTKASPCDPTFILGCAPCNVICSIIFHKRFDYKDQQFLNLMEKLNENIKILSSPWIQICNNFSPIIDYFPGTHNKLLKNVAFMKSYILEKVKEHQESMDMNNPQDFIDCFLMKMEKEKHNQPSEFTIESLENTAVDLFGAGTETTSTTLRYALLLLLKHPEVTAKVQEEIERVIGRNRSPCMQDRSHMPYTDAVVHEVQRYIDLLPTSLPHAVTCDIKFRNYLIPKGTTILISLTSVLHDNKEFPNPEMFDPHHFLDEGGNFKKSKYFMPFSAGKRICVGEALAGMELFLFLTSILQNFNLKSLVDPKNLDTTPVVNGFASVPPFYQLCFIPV
# Procedure, shortened: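 P450-Glo CYP2C9 system: proluciferin substrate with enzyme in mix containing 0.4% BSA, 10 min at room temperature, then NADPH regeneration solution added and incubated 1 h at 37C. Detection reagent stopped reaction; luminescence read after 20 min as RLU.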
# [2] = molecular target: N-terminal Xaa-Pro-Lys N-methyltransferase 1 (Homo sapiens) (UniProt Q9BV86); test: Confirmatory qHTS for Inhibitors of N-terminal methyltransferase 1 (NTMT1): MTaseGlo Assay (AID 1645874); also: nearly all actives have a fitted effect of over 65% in size; also: potency is read from the fitted curve at half-maximal effect;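 as to activity change, negative = inhibition: luminescence from SAH made as NTMT1 methylates SPKRIA peptide using SAM; 0% = DMSO control and -100% = no-enzyme control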
# Sequence of N-terminal Xaa-Pro-Lys N-methyltransferase 1 (Homo sapiens) (Q9BV86 whole entry, looked up): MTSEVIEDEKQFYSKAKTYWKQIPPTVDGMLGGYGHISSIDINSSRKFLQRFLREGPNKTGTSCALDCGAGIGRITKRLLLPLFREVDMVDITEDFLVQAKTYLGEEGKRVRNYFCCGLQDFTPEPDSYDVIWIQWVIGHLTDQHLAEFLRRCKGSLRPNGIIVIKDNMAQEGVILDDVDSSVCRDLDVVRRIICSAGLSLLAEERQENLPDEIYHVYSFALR
# Procedure, shortened: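 SPKRIA peptide at 1 uM was methylated by 125 nM NTMT1 using 100 uM SAM over 30 min at room temperature, following a 15 min compound preincubation. Product SAH was detected luminescently.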
# [3] = Primary qHTS for inhibitors of nuclear receptor binding SET domain protein 2 (NSD2) in an isogenic RCH-ACV NSD2 p.E1099K mutant (9B) (AID 1645876); also: nearly all actives have a fitted effect of over 70% in size; also: potency is read from the fitted curve at half-maximal effect
# [4] = Primary qHTS for inhibitors of nuclear receptor binding SET domain protein 2 (NSD2) in an RCH-ACV wild type WT cells (2C) (AID 1645877); also: nearly all actives have a fitted effect of over 70% in size; also: potency is read from the fitted curve at half-maximal effect
# [5] = molecular target: Rap guanine nucleotide exchange factor 3 (Homo sapiens) (UniProt O95398); test: Confirmatory qHTS for agonist of cAMP-regulated guanine nucleotide exchange factor 3 (EPAC1) (AID 1645881);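 also: EPAC1 catalysed release of BODIPY-GDP from Rap1B seen as fluorescence loss; 100% = effect of cAMP agonist control; nearly all actives have a fitted effect of over 75% in size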
# Sequence of Rap guanine nucleotide exchange factor 3 (Homo sapiens) (O95398 whole entry, looked up): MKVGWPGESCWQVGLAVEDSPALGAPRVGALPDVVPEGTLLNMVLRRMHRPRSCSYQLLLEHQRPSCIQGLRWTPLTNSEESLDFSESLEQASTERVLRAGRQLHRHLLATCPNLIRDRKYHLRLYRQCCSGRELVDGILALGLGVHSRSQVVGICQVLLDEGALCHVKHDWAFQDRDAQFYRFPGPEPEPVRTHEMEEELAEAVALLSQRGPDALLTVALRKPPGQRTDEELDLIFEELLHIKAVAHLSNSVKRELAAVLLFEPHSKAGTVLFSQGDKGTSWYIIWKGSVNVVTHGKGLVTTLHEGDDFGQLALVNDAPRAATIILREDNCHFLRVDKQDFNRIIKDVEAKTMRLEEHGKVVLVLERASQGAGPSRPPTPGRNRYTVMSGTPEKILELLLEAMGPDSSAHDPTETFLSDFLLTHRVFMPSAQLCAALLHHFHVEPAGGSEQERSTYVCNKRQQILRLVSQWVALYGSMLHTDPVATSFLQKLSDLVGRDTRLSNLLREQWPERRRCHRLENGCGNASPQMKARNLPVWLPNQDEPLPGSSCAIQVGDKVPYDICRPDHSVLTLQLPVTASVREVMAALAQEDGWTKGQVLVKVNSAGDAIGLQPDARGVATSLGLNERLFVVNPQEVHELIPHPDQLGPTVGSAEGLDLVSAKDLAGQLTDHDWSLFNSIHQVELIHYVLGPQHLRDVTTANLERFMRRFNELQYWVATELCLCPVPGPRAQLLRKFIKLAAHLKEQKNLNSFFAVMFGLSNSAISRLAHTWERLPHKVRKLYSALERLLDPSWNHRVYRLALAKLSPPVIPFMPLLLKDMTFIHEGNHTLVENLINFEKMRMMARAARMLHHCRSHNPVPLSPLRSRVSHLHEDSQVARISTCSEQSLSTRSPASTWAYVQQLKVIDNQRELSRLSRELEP
# [6] = molecular target: Rap guanine nucleotide exchange factor 4 (Homo sapiens) (UniProt Q8WZA2); test: Confirmatory qHTS for agonist of cAMP-regulated guanine nucleotide exchange factor 4 (EPAC2) (AID 1645884);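 also: nucleotide exchange releases bodipy-GDP from Rap1 and this lowers its fluorescence; % is scaled to controls: 0 for no effect and ±100 for the full control effect; nearly all actives have a fitted effect of over 65% in size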
# Sequence of Rap guanine nucleotide exchange factor 4 (Homo sapiens) (Q8WZA2 whole entry, looked up): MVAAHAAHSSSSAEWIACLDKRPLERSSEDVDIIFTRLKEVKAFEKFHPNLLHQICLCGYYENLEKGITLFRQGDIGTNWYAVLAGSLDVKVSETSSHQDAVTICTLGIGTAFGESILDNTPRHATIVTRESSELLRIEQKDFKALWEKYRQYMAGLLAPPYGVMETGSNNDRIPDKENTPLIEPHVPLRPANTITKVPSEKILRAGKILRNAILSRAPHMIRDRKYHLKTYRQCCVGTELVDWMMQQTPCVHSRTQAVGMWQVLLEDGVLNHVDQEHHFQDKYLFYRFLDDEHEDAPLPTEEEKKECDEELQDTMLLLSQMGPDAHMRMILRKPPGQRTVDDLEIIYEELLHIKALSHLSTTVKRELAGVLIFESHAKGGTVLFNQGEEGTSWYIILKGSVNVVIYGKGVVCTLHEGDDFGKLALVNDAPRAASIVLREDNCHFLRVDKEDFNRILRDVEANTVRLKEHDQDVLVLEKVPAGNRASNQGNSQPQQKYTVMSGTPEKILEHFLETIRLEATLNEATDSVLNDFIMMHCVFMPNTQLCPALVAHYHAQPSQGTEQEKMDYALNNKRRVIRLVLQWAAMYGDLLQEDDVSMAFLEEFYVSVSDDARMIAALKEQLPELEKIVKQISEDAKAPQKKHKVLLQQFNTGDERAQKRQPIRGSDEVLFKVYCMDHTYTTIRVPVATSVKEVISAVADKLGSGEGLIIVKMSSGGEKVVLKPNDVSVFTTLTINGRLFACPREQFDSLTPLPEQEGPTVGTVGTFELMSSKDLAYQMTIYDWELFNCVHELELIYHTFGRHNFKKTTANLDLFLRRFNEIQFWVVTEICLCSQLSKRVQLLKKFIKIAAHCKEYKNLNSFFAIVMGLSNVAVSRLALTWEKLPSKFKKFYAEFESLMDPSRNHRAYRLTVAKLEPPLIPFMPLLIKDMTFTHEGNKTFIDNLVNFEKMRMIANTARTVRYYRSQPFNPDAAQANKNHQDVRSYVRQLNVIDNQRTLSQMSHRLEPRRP
# [7] = molecular target: Rap guanine nucleotide exchange factor 3 (Homo sapiens) (UniProt O95398); test: Counterscreen qHTS for antagonist of cAMP-regulated guanine nucleotide exchange factor 3 (EPAC1) (AID 1645888);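 also: fluorescence loss as bound BODIPY-GDP is released from Rap1B; % of control where 0% means no effect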
# Procedure, shortened: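 Rap1B–BODIPY-GDP (250 nM) with 50 uM GDP; compounds pin-transferred to 9.74 nM–152 uM final (activator) or from 7.32 nM upwards (inhibitor). Fluorescence Ex/Em 480/540 nm read at 5 and 30 min, then after adding cAMP or buffer, at room temperature.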
# [8] = molecular target: Catechol O-methyltransferase (Homo sapiens) (UniProt P21964); test: Confirmatory Screen for Target Class Profiling of Small Molecule Inhibitors of Methyltransferases (AID 1745852); conditions: MTase-Glo luminescence, SAH detection, recombinant enzyme; measured here: COMT max response; stronger effect = lower value; as to activity change, negative = inhibition: % is scaled to controls: 0 for no effect and ±100 for the full control effect
# Sequence of Catechol O-methyltransferase (Homo sapiens) (P21964 whole entry, looked up): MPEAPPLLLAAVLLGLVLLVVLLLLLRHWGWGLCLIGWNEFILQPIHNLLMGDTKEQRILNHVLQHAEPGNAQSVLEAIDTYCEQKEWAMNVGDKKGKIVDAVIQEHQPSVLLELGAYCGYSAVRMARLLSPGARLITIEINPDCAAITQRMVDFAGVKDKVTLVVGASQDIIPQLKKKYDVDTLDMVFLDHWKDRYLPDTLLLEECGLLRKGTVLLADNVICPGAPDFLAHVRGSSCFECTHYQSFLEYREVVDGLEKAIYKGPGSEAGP
# [9] = molecular target: Guanidinoacetate N-methyltransferase (Homo sapiens) (UniProt Q14353); test: as above; conditions: activity change, negative = inhibition: at 57.3 µM (top of the series) unless noted
# [10] = molecular target: Nicotinamide N-methyltransferase (Homo sapiens) (UniProt P40261); test: as above; conditions: MTase-Glo luminescence, SAH detection, recombinant enzyme; measured here: NNMT max response; stronger effect = lower value
# Sequence of Nicotinamide N-methyltransferase (Homo sapiens) (P40261 whole entry, looked up): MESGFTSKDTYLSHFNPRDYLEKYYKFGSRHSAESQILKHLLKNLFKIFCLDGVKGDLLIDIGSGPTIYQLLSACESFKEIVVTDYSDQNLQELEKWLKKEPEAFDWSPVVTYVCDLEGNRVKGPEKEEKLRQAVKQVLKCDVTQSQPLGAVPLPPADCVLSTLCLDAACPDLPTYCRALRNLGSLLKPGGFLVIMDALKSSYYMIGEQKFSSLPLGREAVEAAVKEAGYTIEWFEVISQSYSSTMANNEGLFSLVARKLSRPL
# [11] = molecular target: Phenylethanolamine N-methyltransferase (Homo sapiens) (UniProt P11086); test: as above; conditions: MTase-Glo luminescence, SAH detection, recombinant enzyme; measured here: PNMT max response; stronger effect = lower value
# Sequence of Phenylethanolamine N-methyltransferase (Homo sapiens) (P11086 whole entry, looked up): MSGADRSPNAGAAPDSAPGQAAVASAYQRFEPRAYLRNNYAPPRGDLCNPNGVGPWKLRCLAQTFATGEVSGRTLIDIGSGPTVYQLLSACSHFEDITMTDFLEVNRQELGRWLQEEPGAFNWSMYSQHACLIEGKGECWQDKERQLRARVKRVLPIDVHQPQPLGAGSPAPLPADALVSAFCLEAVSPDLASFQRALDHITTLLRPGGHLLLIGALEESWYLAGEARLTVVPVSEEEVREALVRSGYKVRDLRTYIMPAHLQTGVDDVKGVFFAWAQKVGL
smiles,measurement,setting,value
O=S(=O)(Cc1ccccc1)Nc1ccc(-c2ccc3c(cnn3-c3ccc(F)cc3)c2)c(C(F)(F)F)c1,Potency,[1],6.01 µM (active)
same,Potency,[2],inactive
same,Potency,[3],18.3 µM (active)
same,Potency,[4],183 nM (active)
COc1ccc(-c2cc3onc(-c4ccncc4)c3c(=O)n2C)cc1,Potency,[1],0.952 µM (active)
Cc1nc(N2CCN(C(=O)c3ccco3)CC2)c2c3c(sc2n1)CCCC3,Potency,[1],4.77 µM (active)
CN(C)C(=O)Nc1cc(-c2ccccc2)ccc1N(C)C,Potency,[1],15.1 µM (active)
same,Potency,[2],inactive
same,Potency,[4],inactive
CCCc1cc(C)n(C)c(=O)c1CN(C)C(=O)c1cc(-c2ccc(N3CCN(C(C)C)CC3)nc2)cc2c1cnn2C(C)C,Potency,[1],0.601 µM (active)
same,Potency,[3],inactive
O=c1cc(N2CCN(c3cccc(C(F)(F)F)c3)CC2)[nH]c(=O)n1C1CCCCC1,Potency,[1],3.01 µM (active)
same,Potency,[3],inactive
O=C(N[C@@H]1CCCc2c1cnn2-c1ccc(F)cc1F)c1ccccn1,Potency,[1],21.3 µM (active)
Cc1cc(C)c2c(c1)C(N(Cc1cc(C(F)(F)F)cc(C(F)(F)F)c1)c1nnn(C)n1)CCCN2CC1CCC(C(=O)O)CC1 (configuration not stated),Potency,[1],10.7 µM (active)
COc1ccc2cc3c(NC(=O)c4ccco4)nn(C)c3nc2c1,Potency,[1],15.1 µM (active)
same,Potency,[2],inactive
N#Cc1cc(-c2ccnc(Nc3ccc(N4CCOCC4)cc3)n2)ccc1OC1CCOCC1,Potency,[1],2.13 µM (active)
same,Potency,[3],1.45 µM (active)
N#Cc1ccc(Nc2nc(-c3ccc(O)cc3O)cs2)cc1C(F)(F)F,Potency,[1],1.69 µM (active)
same,Potency,[2],inactive
same,Potency,[3],16.3 µM (active)
same,outcome,[5],inactive
same,outcome,[6],inactive
same,outcome,[7],inactive
CC(=O)Nc1cccc(Nc2ncnc(N3CCC(OCc4ccc(OC(F)(F)F)cc4)CC3)n2)c1C,Potency,[1],13.5 µM (active)
Cc1cc(C(=O)Cn2cc(C#N)ccc2=O)c(C)n1Cc1ccccc1,Potency,[1],16.9 µM (active)
COc1ccc2nc(-c3cc(OC)c(OC)c(OC)c3)cc(C(=O)NCC(=O)Nc3ccc(C(C)=O)cc3)c2c1,Potency,[1],7.56 µM (active)
same,Potency,[2],inactive
same,Potency,[3],12.9 µM (active)
O=C(O)c1cc(N(Cc2ccc(C3CCCCC3)cc2)C(=O)c2ccc(Oc3ccccc3)cc2)ccc1O,Potency,[1],23.9 µM (active)
same,Potency,[2],30.8 µM (active)
N#Cc1cccc(C(=O)Nc2cc(-c3ccccc3)nn2-c2ccccc2)c1,Potency,[1],2.39 µM (active)
CC1=C(C(=O)Nc2cc(Cl)ccc2Cl)C(c2ccco2)C2=C(CCCC2=O)N1 (configuration not stated),Potency,[1],1.07 µM (active)
COC(=O)c1cc(Br)cnc1N1CCC(NC2CCCCC2)C(O)C1 (configuration not stated),Potency,[1],inactive
same,Potency,[3],inactive
CN[C@@H]1CCc2[nH]c3ccc(C(N)=O)cc3c2C1,Potency,[1],inactive
COc1ccc([C@H](Cc2ccncc2)c2ccccc2)cc1OC1CCCC1,Potency,[1],0.425 µM (active)
O=C(Nc1ccccc1)c1ccc(Nc2nnc(-c3ccc(O)cc3)c3ccccc23)cc1,Potency,[1],6.01 µM (active)
same,Potency,[2],inactive
Nc1c(CC(=O)O)cccc1C(=O)c1ccccc1,Potency,[1],inactive
Cc1ccc(NC(=O)N2CCN(c3nc(N)nc4sc(-c5cccnc5)nc34)CC2)cc1,Potency,[1],3.01 µM (active)
same,Potency,[2],inactive
same,Potency,[3],0.258 µM (active)
same,Potency,[4],230 nM (active)
COc1cc2c(Nc3cc(F)c(Cl)c(Cl)c3)ncnc2cc1OCC1CCCN(C)CCC1,Potency,[1],19 µM (active)
same,Potency,[2],31.6 µM (active)
same,Potency,[3],3.25 µM (active)
same,Potency,[4],5150 nM (active)
same,activity,[8],-15.2%
same,"activity change, negative = inhibition",[9],-2.91%
same,activity,[10],-13.9%
same,activity,[11],-10.4%
NCCOc1cc(C(=O)Nc2cc(OCCN)c3ccccc3n2)nc(C(=O)Nc2cc(OCCN)c3ccccc3n2)c1,Potency,[1],inactive
same,Potency,[2],43.5 µM (active)
same,Potency,[3],4.09 µM (active) and 7.42 µM (active)
same,Potency,[4],5.78 µM (active) and 8.33 µM (active)
O=C(C1CCCCC1)N(CCN1CCN(c2ccccc2O)CC1)c1ccccn1,Potency,[1],12 µM (active)
C=C1CCN([C@H](C)[C@](O)(Cn2cncn2)c2ccc(F)cc2F)CC1,Potency,[1],0.477 µM (active)
CC(C)S(=O)(=O)NC[C@H](C)c1ccc(-c2ccc(CCNS(C)(=O)=O)cc2)cc1,Potency,[1],10.7 µM (active)
same,Potency,[3],6.49 µM (active)
Fc1ccc(-c2cncc(CN3CCN(c4cccc5c4OCCO5)CC3)c2)cc1,Potency,[1],10.7 µM (active)
O=C(O)c1ccc(S(=O)(=O)N(Cc2ccc(OC(F)(F)F)cc2)c2ncc(C(F)(F)F)cc2Cl)cc1,Potency,[1],23.9 µM (active)
O=C(Nc1ccccc1)N1CCC(Cc2cnc3ccccc3c2)CC1,Potency,[1],12 µM (active)
Clc1ccc(Nc2nc3ccccc3c3nc(C4CCCCC4)[nH]c23)cc1Cl,Potency,[1],6.01 µM (active)
same,Potency,[3],16.3 µM (active)
same,Potency,[4],16300 nM (active)
